# Results from the supplement of paper PMC12636033.
# ± gives the standard deviation of the averaged measurements. In all, about 33,000 sequences were measured (“E-score (rank enrichment, -0.5 to 0.5)”: median about -0.0028, highest 2% from about 0.23 on). The entries come from a sample that favours the highest values as a whole.
# Test system: 2Sb-muMax20 (muMax20 with two 1,3-bis(methyl)benzene Cys staples, A13C/A17C and Q88C/A92C, C-terminal Lys)
# Test: PBM 8-mer E-score (E-score (rank enrichment, -0.5 to 0.5)); higher = stronger preferential binding
# Procedure: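 Protein binding microarray (universal PBM chip covering all 10-mers in fixed probe flanks) with chemically synthesized human Max(13-93) bHLH-LZ analogs (not full-length Max) bearing noncanonical residues (hArg, Tha, Aib, Nle at 65) and aromatic Cys staples. Read-out per 8-mer (and its reverse complement): E-score (rank-based enrichment, -0.5 to 0.5) and Z-score of median probe intensity.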
row,Sequence,PBM 8-mer E-score
1,ATACATTC,0.32 ± 0.023
2,CGAATGCA,0.248 ± 0.035
3,AACGACAT,0.126 ± 0.076
4,ATATTTTA,0.238 ± 0.0056
5,GAAGTGCA,0.122 ± 0.077
6,AACATATG,0.182 ± 0.013
7,AGTGTGGC,-0.0951 ± 0.025
8,GTATACAC,0.0536 ± 0.025
9,GCCCCACA,0.156 ± 0.1
10,TTAGATAA,0.113 ± 0.021
11,CACACTTA,0.15 ± 0.045
12,AACCTATA,0.0842 ± 0.034
13,ACCTTAAG,-0.0585 ± 0.037
14,CCCCGTCA,0.0912 ± 0.04
15,AACATGTC,0.11 ± 0.051
16,GGTCAATA,0.238 ± 0.015
17,CGGTGGGA,0.00626 ± 0.078
18,AATATACA,0.264 ± 0.02
19,ACGAATGG,0.073 ± 0.041
20,GCGACATA,-0.0543 ± 0.01
21,GACGTGGA,0.0221 ± 0.026
22,CGATATAG,0.00229 ± 0.039
23,ATCTTACA,0.075 ± 0.012
24,ATAACATA,0.2304 ± 0.0015
25,GCGTATGA,0.0375 ± 0.06

row,Sequence,PBM 8-mer E-score
1,AGTATTTA,0.195 ± 0.012
2,ACGGCAGC,-0.302 ± 0.045
3,CTCCCGGC,-0.268 ± 0.0042
4,AATACCCA,0.272 ± 0.021
5,AACAAACA,0.257 ± 0.003
6,GCCGGTTA,-0.0245 ± 0.051
7,TAGTGGGA,0.038 ± 0.0028
8,CACATATA,0.21 ± 0.068
9,CTCATGTA,0.0268 ± 0.039
10,GATCTTGA,0.246 ± 0.03
11,CCTGGTTA,-0.0217 ± 0.078
12,CACACTGA,-0.0965 ± 0.055
13,CACCCCTC,0.278 ± 0.026
14,TAACGTGA,-0.0146 ± 0.035
15,TGAATGCA,0.167 ± 0.015
16,CGCGGGGA,0.0556 ± 0.023
17,ATATCACA,0.112 ± 0.039
18,CGCAAACG,-0.0619 ± 0.011
19,TAACTGGA,-0.0436 ± 0.0063
20,AAACTAGA,0.08188 ± 0.00023
21,ATGGGATA,0.145 ± 0.0055
22,CCTTGTTA,0.281 ± 0.032
23,CGCGACCG,-0.221 ± 0.029
24,CCTACACG,-0.0783 ± 0.048
25,AACATCGA,0.0919 ± 0.039

row,Sequence,PBM 8-mer E-score
1,GTTATTAA,0.0581 ± 0.1
2,GCACACAA,0.233 ± 0.012
3,AACGATTG,-0.048 ± 0.0011
4,ACCCAAGA,0.0956 ± 0.071
5,CGCCTCCG,-0.115 ± 0.014
6,ATGGTGCA,0.196 ± 0.05
7,CCCCGCCA,0.309 ± 0.031
8,ACGATAAA,0.014 ± 0.017
9,TGCCCCAA,0.304 ± 0.012
10,ATAGGCAG,0.165 ± 0.037
11,GAATAGAC,0.00351 ± 0.056
12,CTGAACTA,-0.149 ± 0.065
13,AGAAATAT,0.0844 ± 0.12
14,TACAGACA,0.0665 ± 0.048
15,CAAGGGGG,-0.105 ± 0.048
16,CAACTTGC,-0.1303 ± 0.0012
17,GCAGCACC,-0.116 ± 0.057
18,CATACGTA,0.3021 ± 0.0027
19,ACATCGGT,-0.142 ± 0.022
20,ATTTGGGA,0.209 ± 0.0036
21,AAACACGT,0.238 ± 0.0029
22,CAGGAAAC,-0.0883 ± 0.035
23,AAAGAATG,0.0117 ± 0.014
24,ACGATAGG,0.245 ± 0.015
25,CGCCCCCC,-0.286 ± 0.14

row,Sequence,PBM 8-mer E-score
1,AATGCCAT,0.0622 ± 0.045
2,CTATATCC,0.217 ± 0.014
3,GACCAGAC,-0.231 ± 0.026
4,GAACACCC,-0.145 ± 0.022
5,TACAACAA,0.268 ± 0.0087
6,CTAAGTGA,-0.204 ± 0.046
7,ACAATCTC,0.149 ± 0.018
8,CATTGTAC,0.238 ± 0.031
9,ACGTGTAG,-0.0126 ± 0.035
10,AATACGAG,0.239 ± 0.016
11,CCCAGCGA,-0.132 ± 0.046
12,AGTTTATC,0.182 ± 0.027
13,ATATCGAT,0.23 ± 0.013
14,ATTATACG,0.0799 ± 0.014
15,GATGTATA,0.0803 ± 0.029
16,TATGATAA,0.0883 ± 0.068
17,GGTTTAAC,-0.0252 ± 0.0077
18,AGTATAAG,0.272 ± 0.011
19,ATGCTAGC,0.17 ± 0.0032
20,CTACATTC,0.0832 ± 0.066
21,AAGCAATT,0.187 ± 0.017
22,GAGACGCA,0.0251 ± 0.025
23,AGGGATTA,-0.0189 ± 0.016
24,AAATTCCA,0.243 ± 0.0059
25,TCTTTCAA,0.0646 ± 0.0097

row,Sequence,PBM 8-mer E-score
1,ACAGCAAA,0.0417 ± 0.047
2,GCGCGCGC,0.3223 ± 0.00078
3,GATGGACC,-0.139 ± 0.026
4,AATACGAT,0.0313 ± 0.056
5,AGACCCCC,-0.382 ± 0.044
6,AGTCGAAG,0.0391 ± 0.095
7,AGTGGGGC,0.0302 ± 0.058
8,AGTTAATG,0.232 ± 0.025
9,AGGCGGGG,0.259 ± 0.092
10,AAAATGCT,0.235 ± 0.0065
11,AGTCTAAT,0.0498 ± 0.0033
12,AGTAACCC,0.0955 ± 0.019
13,GCACACAC,-0.0369 ± 0.062
14,TAATGCGA,0.018 ± 0.0008
15,CCTCAGCC,-0.0948 ± 0.096
16,AAACGACT,0.24 ± 0.023
17,GAGATACA,0.0204 ± 0.028
18,CCTTATTA,0.28 ± 0.023
19,AGTGGGAT,0.293 ± 0.031
20,CCTAAAGC,0.0284 ± 0.038
21,CAAATATA,0.151 ± 0.0063
22,GATCCCCA,0.153 ± 0.12
23,GAGTATTA,0.12 ± 0.024
24,AGCGTCGG,-0.117 ± 0.08
25,ACATGTGG,0.246 ± 0.04

row,Sequence,PBM 8-mer E-score
1,CGCCCCGC,0.072 ± 0.059
2,TCCCCCAA,-0.179 ± 0.0084
3,CCGCTGCC,-0.123 ± 0.029
4,AATTGGGG,0.317 ± 0.0083
5,CCATGTAG,0.172 ± 0.0065
6,ACACTACG,0.0974 ± 0.045
7,TTGTACAA,0.29 ± 0.033
8,CTACGTGA,0.0198 ± 0.047
9,AATGCATA,0.155 ± 0.01
10,GGCTCGGA,-0.242 ± 0.019
11,CGAAAACC,-0.0224 ± 0.019
12,ATACTACG,0.0847 ± 0.053
13,AATTTAAA,0.0161 ± 0.022
14,GGCAATAC,-0.0237 ± 0.039
15,GACCCCAC,0.0665 ± 0.09
16,CCTGTATA,0.109 ± 0.011
17,AACCGATA,-0.0929 ± 0.094
18,ATGGGGAC,0.108 ± 0.083
19,CGAAGCAA,-0.0083 ± 0.02
20,CGTGGGTA,0.00707 ± 0.0098
21,CATAATTA,0.203 ± 0.039
22,ATATTTAC,0.22 ± 0.028
23,AATGAAGT,0.238 ± 0.026
24,ACCTTCAC,0.016 ± 0.0064
25,AGATGTTG,-0.0885 ± 0.12

row,Sequence,PBM 8-mer E-score
1,CACCCCTG,0.0699 ± 0.055
2,AGGGTCCC,-0.337 ± 0.0037
3,CTCCTTAA,-0.0933 ± 0.1
4,CACACCTC,0.11 ± 0.0036
5,CTAAATTA,0.0224 ± 0.0043
6,ATAACTTC,0.1632 ± 0.00065
7,TAGCCCCA,0.35 ± 0.014
8,GATTACCC,0.093 ± 0.041
9,GTGTTTGA,0.1 ± 0.029
10,GAACTATC,0.0395 ± 0.014
11,CTACCCCC,-0.0941 ± 0.072
12,ATATTATA,0.242 ± 0.052
13,ATGGCCAG,0.113 ± 0.0052
14,CATCGGAC,-0.165 ± 0.033
15,CTCGCGAA,-0.117 ± 0.028
16,AATAACTA,0.151 ± 0.013
17,GACCTGGA,-0.164 ± 0.035
18,CTAATCAC,0.14 ± 0.0037
19,AGGCACAG,-0.103 ± 0.026
20,CGACTCAC,-0.236 ± 0.04
21,ATATTCAT,0.238 ± 0.022
22,AATCACAT,0.245 ± 0.025
23,AGGTCCGA,-0.128 ± 0.028
24,ACTTTCTC,0.0106 ± 0.018
25,GATAATCA,0.188 ± 0.037
